Laboratory results: the supplement of paper PMC8728848
Many of the other results were omitted from the sample, so the strongest signals are more common in it than they were.

How the values were obtained:
Assay in all cases: glycan array binding signal (z-score within array); higher = stronger binding
Conditions in all cases: glycan notation: IUPAC condensed, linker removed
[1] = target: Fuc(a1-2)Gal(b1-3)GalNAc(b1-3)Gal
Procedure, shortened: (§1)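 Negative Z-scores can be read as non-binding. The Z-score is calculated within each array and then averaged across arrays of one protein sequence at different concentrations or buffers and across linkers. Arrays, 3228 in all, were curated from the Consortium for Functional Glycomics database and kept only where the protein sequence was available.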

[2] = target: Fuc(a1-2)Gal(b1-3)[Fuc(a1-4)]GlcNAc
Procedure, shortened: as §1

[3] = target: Fuc(a1-2)Gal6S(b1-3)GlcNAc6S
Procedure, shortened: as §1

[4] = target: Fuc(a1-2)Gal6S(b1-4)Glc6S
Procedure, shortened: as §1

[5] = target: Fuc(a1-2)[Gal(a1-3)]Gal(b1-3)GlcNAc(b1-2)Man(a1-3)[Fuc(a1-2)[Gal(a1-3)]Gal(b1-3)GlcNAc(b1-2)Man(a1-6)]Man(b1-4)GlcNAc(b1-4)[Fuc(a1-6)]GlcNAc
Procedure, shortened: as §1

[6] = target: Fuc(a1-2)[Gal(a1-3)]Gal(b1-4)GlcNAc(b1-6)GalNAc
Procedure, shortened: as §1

[7] = target: Fuc(a1-2)[GalNAc(a1-3)]Gal(b1-4)GlcNAc(b1-6)GalNAc
Procedure, shortened: as §1

[8] = target: Fuc(a1-2)[GalNAc(b1-3)]Gal
Procedure, shortened: as §1

[9] = target: Fuc(a1-3)[Gal3S(b1-4)]GlcNAc
Procedure, shortened: as §1

[10] = target: Fuc(a1-3)[Gal3S(b1-4)]GlcNAc6S
Procedure, shortened: as §1

[11] = target: Fuc(a1-3)[GalNAc(b1-4)]GlcNAc
Procedure, shortened: as §1

[12] = target: Gal(a1-3)Fuc(a1-2)Gal(b1-4)GlcNAc(b1-3)[Gal(a1-3)Fuc(a1-2)Gal(b1-4)GlcNAc(b1-6)]GalNAc
Procedure, shortened: as §1

[13] = target: Gal(a1-3)Gal(b1-4)GlcNAc(b1-3)GalNAc
Procedure, shortened: as §1

[14] = target: Gal(a1-4)Gal(b1-4)GlcNAc(b1-3)Gal(b1-4)Glc
Procedure, shortened: as §1

[15] = target: Gal(b1-3)GlcNAc(b1-3)GalNAc
Procedure, shortened: as §1

[16] = target: Gal(b1-3)[Fuc(a1-4)]GlcNAc(b1-2)Man(a1-3)[Gal(b1-3)[Fuc(a1-4)]GlcNAc(b1-2)Man(a1-6)]Man(b1-4)GlcNAc(b1-4)[Fuc(a1-6)]GlcNAc
Procedure, shortened: as §1

[17] = target: Gal(b1-4)GlcNAc(b1-3)Gal(b1-4)GlcNAc(b1-3)Gal(b1-4)GlcNAc(b1-2)Man(a1-3)[Gal(b1-4)GlcNAc(b1-3)Gal(b1-4)GlcNAc(b1-3)Gal(b1-4)GlcNAc(b1-2)Man(a1-6)]Man(b1-4)GlcNAc(b1-4)[Fuc(a1-6)]GlcNAc
Procedure, shortened: as §1

[18] = target: Gal(b1-4)GlcNAc(b1-3)Gal(b1-4)GlcNAc(b1-6)[Gal(b1-3)]GalNAc
Procedure, shortened: as §1

[19] = target: Gal3S(b1-4)Glc6S
Procedure, shortened: as §1

[20] = target: Gal3S(b1-4)GlcNAc6S
Procedure, shortened: as §1

[21] = target: Gal3S4S(b1-4)GlcNAc
Procedure, shortened: as §1

[22] = target: Gal3S6S(b1-4)GlcNAc
Procedure, shortened: as §1

[23] = target: Gal3S6S(b1-4)GlcNAc6S
Procedure, shortened: as §1

[24] = target: Gal4S6S(b1-4)GlcNAc
Procedure, shortened: as §1

[25] = target: Gal6S(b1-3)GlcNAc6S
Procedure, shortened: as §1

[26] = target: Gal6S(b1-4)GlcNAc6S
Procedure, shortened: as §1

[27] = target: GalNAc(a1-3)GalNAc(b1-3)Gal(a1-4)Gal(b1-4)Glc
Procedure, shortened: as §1

[28] = target: GalNAc(b1-3)Gal(a1-6)Gal(b1-4)Glc
Procedure, shortened: as §1

[29] = target: GalNAc(b1-4)GlcNAc
Procedure, shortened: as §1

[30] = target: Glc(a1-4)Glc(a1-4)Glc(a1-4)Glc
Procedure, shortened: as §1

[31] = target: GlcNAc(a1-6)Gal(b1-4)GlcNAc
Procedure, shortened: as §1

[32] = target: GlcNAc(b1-2)Gal(b1-3)GalNAc
Procedure, shortened: as §1

[33] = target: GlcNAc(b1-2)Man(a1-3)[GlcNAc(b1-4)][GlcNAc(b1-2)Man(a1-6)]Man(b1-4)GlcNAc(b1-4)[Fuc(a1-6)]GlcNAc
Procedure, shortened: as §1

[34] = target: GlcNAc(b1-3)Gal(b1-4)GlcNAc(b1-6)[GlcNAc(b1-3)Gal(b1-3)]GalNAc
Procedure, shortened: as §1

[35] = target: GlcNAc(b1-4)Gal(b1-4)GlcNAc
Procedure, shortened: as §1

[36] = target: GlcNAc(b1-4)GlcNAc(b1-4)GlcNAc(b1-4)GlcNAc(b1-4)GlcNAc
Procedure, shortened: as §1

[37] = target: GlcNAc6S(b1-3)Gal(b1-4)GlcNAc
Procedure, shortened: as §1

[38] = target: Kdn(a2-3)Gal(b1-4)Glc
Procedure, shortened: as §1

[39] = target: Neu5Ac(a2-3)Gal(b1-4)GlcNAc(b1-2)Man(a1-3)[GlcNAc(b1-2)Man(b1-4)GlcNAc(b1-2)Man(a1-6)]Man(b1-4)GlcNAc(b1-4)GlcNAc
Procedure, shortened: as §1

[40] = target: Neu5Ac(a2-3)Gal(b1-4)GlcNAc(b1-3)Gal(b1-4)GlcNAc(b1-3)GalNAc
Procedure, shortened: as §1

[41] = target: Neu5Ac(a2-3)Gal(b1-4)GlcNAc(b1-6)GalNAc
Procedure, shortened: as §1

[42] = target: Neu5Ac(a2-3)Gal(b1-4)[Fuc(a1-3)]GlcNAc(b1-3)Gal
Procedure, shortened: as §1

[43] = target: Neu5Ac(a2-3)[Neu5Ac(a2-6)]GalNAc
Procedure, shortened: as §1

[44] = target: Neu5Ac(a2-6)Gal
Procedure, shortened: as §1

[45] = target: Neu5Ac(a2-6)Gal(b1-4)GlcNAc(b1-2)Man(a1-6)[GlcNAc(b1-2)Man(a1-3)]Man(b1-4)GlcNAc(b1-4)GlcNAc
Procedure, shortened: as §1

[46] = target: Neu5Ac(a2-6)Gal(b1-4)GlcNAc(b1-2)Man(a1-6)[Man(a1-3)]Man(b1-4)GlcNAc(b1-4)GlcNAc
Procedure, shortened: as §1

[47] = target: Neu5Ac(a2-6)Gal(b1-4)GlcNAc(b1-3)Gal(b1-4)GlcNAc(b1-3)[Neu5Ac(a2-6)Gal(b1-4)GlcNAc(b1-3)Gal(b1-4)GlcNAc(b1-6)]GalNAc
Procedure, shortened: as §1

[48] = target: Neu5Ac(a2-6)Gal(b1-4)GlcNAc(b1-6)[Gal(b1-3)GlcNAc(b1-3)]Gal(b1-4)Glc
Procedure, shortened: as §1

[49] = target: Neu5Ac(a2-6)Gal(b1-4)GlcNAc(b1-6)[Gal(b1-3)]GalNAc
Procedure, shortened: as §1

[50] = target: Neu5Ac(a2-6)GlcNAc(b1-4)GlcNAc
Procedure, shortened: as §1

[51] = target: Neu5Ac(a2-8)Neu5Ac(a2-3)Gal(b1-4)Glc
Procedure, shortened: as §1

[52] = target: Neu5Gc(a2-3)Gal(b1-3)GlcNAc
Procedure, shortened: as §1

KILRGVCKKIMRTFLRRISKDILTGKK [NK2 (Sus scrofa)]
glycan array binding signal (z-score) [1]: 0.02 | glycan array binding signal (z-score) [2]: -0.178 | glycan array binding signal (z-score) [3]: 2.03 | glycan array binding signal (z-score) [4]: 2.24 | glycan array binding signal (z-score) [5]: 0.527 | glycan array binding signal (z-score) [6]: 0.282 | glycan array binding signal (z-score) [7]: -1.05 | glycan array binding signal (z-score) [8]: -0.991 | glycan array binding signal (z-score) [9]: 0.36 | glycan array binding signal (z-score) [10]: 1.58 | glycan array binding signal (z-score) [11]: 0.101 | glycan array binding signal (z-score) [12]: -0.533 | glycan array binding signal (z-score) [13]: 0.826 | glycan array binding signal (z-score) [14]: 0.785 | glycan array binding signal (z-score) [15]: -0.33 | glycan array binding signal (z-score) [16]: -0.004 | glycan array binding signal (z-score) [17]: 0.462 | glycan array binding signal (z-score) [18]: 2.04 | glycan array binding signal (z-score) [19]: 1.67 | glycan array binding signal (z-score) [20]: 4.29 | glycan array binding signal (z-score) [21]: 2.81 | glycan array binding signal (z-score) [22]: 2.92 | glycan array binding signal (z-score) [23]: 3.98 | glycan array binding signal (z-score) [24]: 2.26 | glycan array binding signal (z-score) [25]: 3.16 | glycan array binding signal (z-score) [26]: 2.85 | glycan array binding signal (z-score) [27]: -0.58 | glycan array binding signal (z-score) [28]: -0.616 | glycan array binding signal (z-score) [29]: -0.865 | glycan array binding signal (z-score) [30]: 0.05 | glycan array binding signal (z-score) [31]: -1.07 | glycan array binding signal (z-score) [32]: -0.471 | glycan array binding signal (z-score) [33]: -1.11 | glycan array binding signal (z-score) [34]: 0.144 | glycan array binding signal (z-score) [35]: 0.592 | glycan array binding signal (z-score) [36]: 0.06 | glycan array binding signal (z-score) [37]: -0.015 | glycan array binding signal (z-score) [38]: 0.105 | glycan array binding signal (z-score) [39]: -0.411 | glycan array binding signal (z-score) [40]: 2.37 | glycan array binding signal (z-score) [41]: 1.14 | glycan array binding signal (z-score) [42]: -0.39 | glycan array binding signal (z-score) [43]: 0.24 | glycan array binding signal (z-score) [44]: -0.071 | glycan array binding signal (z-score) [45]: 0.794 | glycan array binding signal (z-score) [46]: -0.656 | glycan array binding signal (z-score) [47]: 0.794 | glycan array binding signal (z-score) [48]: -0.41 | glycan array binding signal (z-score) [49]: -1.1 | glycan array binding signal (z-score) [50]: -0.816 | glycan array binding signal (z-score) [51]: -0.889 | glycan array binding signal (z-score) [52]: -0.108
